Compounds without any hit were thinned out: in the full panel of roughly 83,000, 20% have a hit.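 Plates (96-well) were seeded with cells, treated with compound at one concentration, and incubated for 48 hours before percent growth was determined.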 The source made the active and inactive calls.

The test relates to A498 renal. The test can be described thus: NCI-60 one-dose screen, 48 h (100 = growth as untreated, 0 = no growth, -100 = all killed). As to conditions: 10 µM unless noted. The method, then:
Growth inhibition of the A498 human tumor cell line is measured as a screen for anti-cancer activity. Cells are grown in 96 well plates and exposed to the test compound for 48 hours. Compounds are tested at a single concentration, which is 10^-5 M for most compounds. The reported endpoint is percent growth (GI% or GIPRCNT), where numbers from 0 - 100% represent growth inhibition, and numbers from -100% - 0 represent cell death. For example, a value of 40 represents 60% growth inhibition. A value of 0 means no net growth occurred over the course of the experiment. A value of -40 indicates 40% of cells at the beginning of the experiment died by the end of the experiment. A value of -100 means all cells are dead at the end of the experiment.
NCI-60 Human Tumor Cell Lines Screen was performed using the standard one-dose NCI protocol, which is described in more detail at https://dtp.cancer.gov/discovery_development/nci-60/default.htm.
Compounds with GIPRCNT values below 10 were considered active. Activity score was based on GIPRCNT using the following formula: […]
Score is 0 for GIPRCNT values of 100 or above, 50 for GIPRCNT values of 0, and 100 for GIPRCNT values of -100.
Take `Oc1[nH]c2ccccc2c1/C=c1/ccc2c(c1)N=C(c1ccc(C(F)(F)F)cc1)N=2`: the growth was 35% (inactive).

Regarding `CCOCC(O)(c1ccc(Cl)cc1)c1ccc(Cl)cc1`, the growth is 112% (inactive).

With `COc1cc2c(cc1OC)C(=O)OC2`, the growth was 109% (inactive).

As for `Brc1ccccc1Cn1c(-c2cncs2)nc2ccccc21`, the growth is 71.6% (inactive).

As for `COc1ccc2[nH]cc(C(c3ccc(Cl)cc3)N3CCCC3)c2c1` (stereo not given), the growth is 87% (inactive).

With `COC(=O)c1ccc(NC(N)=NCCC(C)(C)c2ccc(C(F)(F)F)cc2)nc1`, the growth was 51.8% (inactive).

Consider `CC(C)CC(NC(=O)C(CCCN=C(N)N)NC(=O)OCc1ccccc1)C(=O)NC(CNC(=O)/C=C/c1ccccc1)C(C)C` (stereo not given), for which the growth is 103% (inactive).

Regarding `NC(=Nc1ccccc1)SCCCSC(N)=Nc1ccccc1`, the growth is 80.2% (inactive).

In the case of `O=C1C2=C(C(=O)c3c(O)ccc(O)c31)N(c1ccc(N3CCOCC3)nc1)Cc1ccccc1O2`, the growth is -50.1% (active).

`O=C(Nc1ccc2ncnc(Nc3ccc(F)c(Cl)c3)c2c1)c1cccs1`: the growth is 46% (inactive).

On to `COc1cc(/C=C/C(=O)c2ccc(NC(=O)CSc3nnc(-c4ccc(Cl)cc4)n3-c3ccccc3)cc2)cc(OC)c1OC`, for which the growth was 77.5% (inactive).

Consider `CO[C@@]12[C@@H]3NC3CN1C1=C(C(=O)C(N)=C(C)C1=O)[C@@H]2COC(N)=O` (stereo not given in full), for which the growth was -82.9% (active).

`Oc1ccc(-c2cnc(-c3ccccc3)[nH]2)c(O)c1`: the growth was 110% (inactive).

Turning to `O=C(/C=C/c1cc([N+](=O)[O-])ccc1Cl)c1ccccc1`, the growth is 86% (inactive).

Regarding `O=C(Nc1ccccc1Cl)Oc1ccc2ccccc2c1`, the growth was 100% (inactive).

Turning to `CCC(=O)NC(O)C(Cl)(Cl)C(C)Cl` (stereo not given), the growth is 107% (inactive).

In the case of `O=C1CC2(O)CSc3nc(=O)cc(n32)N1` (stereo not given), the growth was 104% (inactive).

As to `CC(=O)N[C@@H](CCC(N)=O)C(=O)O`, the growth was 86.6% (inactive).

As for `CC(C)(C)CC(C)(C)NCc1cc(C(C)(C)C)cc(CNC(C)(C)CC(C)(C)C)c1O`, the growth was 64.9% (inactive).

With `COc1ccc(C2CC(c3ccc(Nc4ccnc5cc(Cl)ccc45)cc3)=NN2c2ccccc2)cc1` (stereo not given), the growth is 49.7% (inactive).

`COCCn1c(Nc2ccc(C(=O)NO)cc2)nc2ccccc21`: the growth was 84.2% (inactive).

Consider `COc1cc2nccc(Oc3ccc(NC(=O)C4(C(=O)Nc5ccc(F)cc5)CC4)cc3)c2cc1OC(=O)c1ccc(N)cc1`, for which the growth was 64% (inactive).

`O=C(NCCNC(=O)c1cc(S(=O)(=O)NCCc2ccccc2)c(O)c(O)c1O)c1cc(S(=O)(=O)NCCc2ccccc2)c(O)c(O)c1O`: the growth is 87.3% (inactive).

With `COc1ccc(NC(=O)/C=C/c2ccc(Cl)c(Cl)c2)cn1`, the growth is 65.6% (inactive).

In the case of `CCCCCNCCCCCNc1cc(OC)cc2cccnc12`, the growth is 75% (inactive).

Take `C=CCN(CCOC(=O)c1ccc([N+](=O)[O-])cc1)CCOC(=O)c1ccc([N+](=O)[O-])cc1`: the growth was 95.2% (inactive).

On to `O=C(c1ccccc1)N(CCCCl)C(=O)N(CCCCl)C(=O)c1ccccc1`, for which the growth was 79.5% (inactive).

With `CCCCOc1ncnc2nc[nH]c12`, the growth is 97% (inactive).

As for `COc1ccc(C2=NN(C=O)C(c3ccc(OS(=O)(=O)c4ccc(C)cc4)c(OC)c3)C2)cc1` (stereo not given), the growth was 39.6% (inactive).

Consider `COc1ccc(C2=CC(c3ccc(OC)cc3Br)N3C=CSC3=N2)cc1` (stereo not given), for which the growth is 72.2% (inactive).

In the case of `Cc1ccc2nc(CN(CCN(Cc3nc4ccc(C)cc4[nH]3)Cc3nc4ccc(C)cc4[nH]3)Cc3nc4ccc(C)cc4[nH]3)[nH]c2c1`, the growth is -94% (active).

In the case of `C#CC[C@@H]1C[C@]2(C)[C@H]3CC=C4[C@H]5[C@@H](C)[C@H](C)CC[C@]5(C(=O)NCCCCN)CC[C@@]4(C)[C@]3(C)CC[C@H]2C(C)(C)[C@H]1OC(C)=O`, the growth is 118% (inactive).

Take `COc1ccc([C@@H]2[C@@H](Oc3ccccc3)C(=O)N2c2cc(OC)c(OC)c(OC)c2)cc1F`: the growth was -9.03% (active).

Regarding `Cc1cc(NC(=O)c2ccc(N)cc2)ccc1N=Nc1ccc2cc(S(=O)(=O)O)cc(S(=O)(=O)O)c2c1`, the growth was 90.6% (inactive).

Take `Clc1ncnc2scc(C3COc4ccccc4O3)c12` (stereo not given): the growth is 97% (inactive).

As to `COc1ccc(-c2nc(-c3cc(OC)cc(OC)c3)[nH]c2-c2ccc(OC)cc2)cc1`, the growth is 66% (inactive).

In the case of `C=CCn1c(SCC(=O)Nc2ccc(/C(C)=N\O)cc2)nnc1-c1cc(-c2ccccc2)nc2ccccc12`, the growth was 65.1% (inactive).

As for `CC(C)COC(=O)NC(C)(C)C`, the growth is 120% (inactive).

Take `O=C(Nc1cnc(C(F)(F)F)cn1)c1cc(Cl)ccc1O`: the growth was -53.5% (active).

`Cc1ccc2oc(=O)cc(-c3nc4ccc([N+](=O)[O-])cc4[nH]3)c2c1`: the growth was 43.7% (inactive).
